# From ChEMBL document CHEMBL3988442, “University of Dundee, Small-Polar-MMV Screening Library” (2021)
# Target: AMP-activated protein kinase, AMPK (Homo sapiens) (UniProt P54646+O43741+P54619+Q9UGJ0+Q9Y478+Q13131+Q9UGI9)
# Test: AMP-dependent Kinase enzyme assay. An in vitro enzyme assay that detects ADP turnover that is directly proportional to AMPK activity. This uses naive AMPK that is activated during the assay with MK-8722
# Assay type: functional
# Parameters: scale not given: direction of the effect not stated beside the values
# Settings: 30 µM
row,SMILES,Percent Effect [%]
1,CC(O)c1cccc(OCc2ccon2)c1 (stereo not given),4.94
2,CCn1ccnc1CNCc1ccc(C)cc1OC(C)(C)C,25.5
3,O=C(CCc1ccsc1)NCC1CCN(C2CC2)C1 (stereo not given),-5.43
4,Cc1nc(C)n(CCC(=O)NCC2CCCOC2)n1 (stereo not given),10.8
5,Nc1nc(CCCNC(=O)c2ccccc2C2CCNC2)cs1 (stereo not given),-5.1
6,O=C(NCc1nc[nH]n1)c1cc(COc2cccc(C(F)(F)F)c2)[nH]n1,-6.06
7,CCN1CCN(C(=O)C2CCOC2)c2ccccc21 (stereo not given),-4.37
8,COc1nccc(N2CC[C@@H](N3CCC(O)CC3)[C@H](O)C2)c1C#N,5.62
9,O=C(CCOc1ccccc1F)N1CCC(O)CC1,3.95
10,CC(C)n1ccc(C(=O)OCC2CC(=O)N(Cc3ccccc3)C2)n1 (stereo not given),7.89
11,O=C(COc1ccc(-n2cccn2)nn1)N1CCCC1,3.54
12,CCC(CNC(=O)CCn1cncn1)N1CCc2ccccc2C1 (stereo not given),1.86
13,OCC1(NCc2cccc(-n3cccn3)c2)CCOCC1,-1.31
14,CCn1cc(CN(C)Cc2cnn(-c3ccc(F)cc3)c2)cn1,13.6
15,COc1cccc(F)c1C(C)NC(=O)NCc1cnc(C)s1 (stereo not given),10.2
16,CCC[C@@H]1CN(Cc2ccc(C(F)(F)F)nc2)C[C@H]1C(=O)O,-4.32
17,CN(CCCc1cnn(C)c1)Cc1cc2n(n1)CCNC2,-4.86
18,Cc1cc(=O)[nH]c(-n2nc(-c3ccccc3)cc2N)n1,-11.4
19,CC(CNC(=O)CCCn1cncn1)N1CCc2ccccc2C1 (stereo not given),14.6
20,O=C(NCc1cc(-c2ccccc2)no1)NC1CCCCNC1=O (stereo not given),-4.86

row,SMILES,Percent Effect [%]
1,CNC(=O)Cc1ccccc1NC(=O)N[C@H]1c2ccccc2C[C@H]1O,0.934
2,CC(C)(C)C(=O)N1CCCC1(C(=O)N1CCCC1)c1cnccn1 (stereo not given),-4.87
3,CCc1ncc2c(n1)CN(c1cc(NCCO)nc(N)n1)C2,-219
4,COC(=O)CC1CSCCN1C(=O)CCc1c(C)nn(C)c1C (stereo not given),5.71
5,CCC(NC(=O)NC1CCN(S(C)(=O)=O)CC1)c1cccs1 (stereo not given),-3.19
6,CC(C)O[C@H]1CN(C(=O)CCN2CCCCO2)C[C@@H]1O,-7.14
7,Cc1cc(-c2cc3nc(C)c(C)c(NCC4COCCO4)n3n2)no1 (stereo not given),17.6
8,COc1cc(F)cc2sc(NC(=O)COCC3CCCO3)nc12 (stereo not given),1.22
9,CC(NCc1cnc(N2CCOCC2)nc1)c1ccc(Cl)s1 (stereo not given),10.3
10,CCOc1ccc(NC(=O)NCCS(=O)(=O)CC)cc1C,-0.616
11,COc1ccc(CCn2cnc(C#N)n2)cc1,-6.21
12,c1cc(NCc2ccsc2)cc(-c2nnc[nH]2)c1,14.3
13,COCCN(Cc1sccc1C)C(=O)COc1ccccc1O,2.3
14,O=C1NC(C(=O)NCc2cccnc2Oc2ccc(F)cc2F)CO1 (stereo not given),5.7
15,CC(C)c1cc(C2CCN(C(=O)Cn3cncn3)CC2)[nH]n1,29.2
16,CN(Cc1ccccc1CNC(=O)C1CNC(=O)N1)C1CCCCC1 (stereo not given),-6.64
17,COc1ccc(N2CCC(NS(=O)(=O)N(C)C(C)C)CC2)cc1,13.8
18,Cc1c(NC(=O)NC(C)CCO)cccc1OC1CCCC1 (stereo not given),-7.69
19,CC(C(=O)NCc1ccc(F)cc1)N(C)CCN1CCOCC1 (stereo not given),2.87
20,O=C(O)c1cn(CC2CCCN(c3nc4ccccc4s3)C2)nn1 (stereo not given),-1.06
